The supplement of paper PMC10338343
± gives the standard deviation.

Legend:
[1] = test system: MILI (PIWIL2) piRISC loaded with piRNA #1 (26 nt); test: pre-steady-state target cleavage rate (min^-1); guide: piRNA #1 5'p-UGAGGUAGUAGGUUGUAUAGUAUCCA; higher = faster piRNA-guided slicing of the target; conditions: auxiliary factor: 500 nM mouse GTSF1;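 further: 1 nM active piRISC with 0.1 nM target library at 33 °C single turnover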
How it was run: (§1)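 In this Cleave-'n-Seq assay, uncleaved targets were sequenced and normalised to depth and to weakly complementary targets. They came from a transcribed, DNA-blocked target RNA library […] mixed with 1 nM active affinity-purified piRISC carrying one synthetic guide, with or without 500 nM GTSF1 partner protein, in HEPES–potassium acetate buffer at 33 °C for 0–8 or 0–960 min. After three trials were pooled and k3 was capped at 0.0001 min^-1, the pre-steady-state cleavage rate was obtained from a burst-and-steady-state fit.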

[2] = test system: EfPiwi piRISC loaded with piRNA #1 (26 nt); test: pre-steady-state target cleavage rate (min^-1); auxiliary factor: 500 nM Ephydatia muelleri Gtsf1; guide: piRNA #1 5'p-UGAGGUAGUAGGUUGUAUAGUAUCCA; MIWI and MILI are mouse PIWI proteins and EfPiwi is from a freshwater sponge; tags in brackets are library labels; higher = faster piRNA-guided slicing of the target
How it was run: as §1

| Sequence | pre-steady-state target cleavage rate [1] | pre-steady-state target cleavage rate [2] |
| --- | --- | --- |
| GGAGUGGAUACUAUACAGCCUACUACCUCA | 0.147 ± 0.0093 | 0.216 ± 0.073 |
| GGAGACGAUACUAUACAUCCAACUACCUCA | 0.00801 ± 0.0028 | 0.00562 ± 0.0029 |
| GGAGACGAUACUAUACAACCUACUACCUCCA | 0.214 ± 0.014 | 0.02 ± 0.0073 |
| GGAGUGGAUACAAUACAACCUACUACCUGA | 0.0731 ± 0.011 | 0.00396 ± 0.0018 |
| GGAGUGGAUACUAUACUACCUACUACGUCA | 0.0586 ± 0.0078 | 0.00245 ± 0.0017 |
| GGAGAGGAUACUAUACAACCUAUCUACCUCA | 0.128 ± 0.012 | 0.00568 ± 0.0029 |
| GGAGACCUUACUAUACAGCCUACUACCUCA | 0.116 ± 0.012 | 0.068 ± 0.028 |
| GGAGACCUAUGUAUUCAACCUACUACCACA | 0.0995 ± 0.016 | < 0.0001 |
| GGAGACGAUACUAUACAACCUGCUACCUCA | 0.0677 ± 0.008 | 0.128 ± 0.046 |
| GGAGUGUAUACUAUACAACCUACUACCUCA | 0.167 ± 0.0094 | 0.0133 ± 0.0057 |
| GGAGACCUAUCUAUACAACCCACUACCUCA | 0.0169 ± 0.0041 | 0.00474 ± 0.0043 |
| GGAGUGGAUACUAUUCAACCUAGUACCUCA | 0.0485 ± 0.0085 | 0.00286 ± 0.0013 |
| GGAGACGAUACUAUACAACCUCACUACCUCA | 0.00413 ± 0.0033 | 0.0049 ± 0.0024 |
| GGAGAGGAUACUAUACAACCUGCUACCUCA | 0.066 ± 0.0089 | 0.114 ± 0.043 |
| GGAGACGAUACUAUACGACCUACUACCUCA | 0.0963 ± 0.012 | 0.0807 ± 0.028 |
| GGAGUCGAUACUAUACAACCUACAACCUCA | 0.0405 ± 0.0054 | 0.00324 ± 0.0017 |
| GGAGAGGAUACUUUACAACCUACUACGUCA | 0.0429 ± 0.0069 | 0.00296 ± 0.0023 |
| GGAGAGGAUACUAUAGAUCCUACUACCUCA | 0.242 ± 0.024 | 0.00654 ± 0.0034 |
| GGAGACGAUACUAUACAACCUACUACUCA | 0.125 ± 0.019 | 0.00549 ± 0.0025 |
| GGAGUGGAUACUAUCCAACCUACUACCUCA | 0.197 ± 0.01 | 0.0097 ± 0.0041 |
| GGAGACCAUACUAUACAACCUCCUACCUCA | 0.0492 ± 0.0088 | 0.00434 ± 0.0015 |
| GGAGUGGAUACUAUACAACCAAGUACCUCA | 0.00277 ± 0.0018 | 0.00281 ± 0.0018 |
| GGAGUGGAUACUAUGACAACCUACUACCUCA | 0.188 ± 0.011 | 0.0114 ± 0.0053 |
| GGAGUGGAUACUAUACAACCUUCUACCUCA | 0.00895 ± 0.002 | 0.0116 ± 0.0048 |
| GGAGAGGUUACUUUACAACCUACUACCUCA | 0.175 ± 0.01 | 0.00375 ± 0.0031 |
| GGAGUGGAUACUAUGCAACCUACUACCUCA | 0.192 ± 0.009 | 0.09 ± 0.035 |
| GGAGAGGAUACUAUACAUCCUACUUCCUCA | 0.0107 ± 0.0033 | 0.00317 ± 0.0017 |
| GGAGACCUAUCUAUACAACCUAGUACCUCA | 0.0209 ± 0.0054 | 0.00361 ± 0.0027 |
